Marburg entry inh: qHTS for inhibitors of binding or entry into cells for Marburg Virus | 1.8% of 300,000 active | Potency, µM (highest dose often 37.8 µM), usual class: inhibitors | Marburg virus pseudotyped entry inhibition, cell reporter; calls by dose curve; tested in HEK293 cells
FMDV antiviral: High Throughput Screening for Foot and Mouth Disease Virus Antivirals | FMDV antiviral cell-based qHTS | Potency, µM (series often up to 57.9 µM), hits mostly inhibitors | 1.2% of 410,000 active; calls by dose curve; tested in HEK293T cells; further: read-out not given here; nearly all actives have a fitted effect of over 45% in size
HCMV inh: qHTS Assay for inhibitors of the human cytomegalovirus (HCMV); activity change, negative = inhibition, % at 57.5 µM; 4.5% of 410,000 active; HFF cells, HCMV-luciferase reporter, 72 h; active compounds read low; in the data active means activity change below about -60%; inconclusive means no clear call, values can overlap the other calls; inactive means above about -39%
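Two-dose cell screen: HFF monolayers treated with compounds and infected with luciferase-expressing HCMV at 1 PFU/cell, 72 h at 37C, then lysed for luciferase measurement.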
Lassa entry inh: qHTS for Inhibitors of binding or entry into cells for Lassa Virus | Lassa virus pseudotype entry inhibition, cell reporter | Potency, µM (titrated, usually from 37.9 µM), most hits filed as inhibitors | 1.2% of 300,000 active | AID 540256, 2011; calls by dose curve; tested in HEK293 cells; further: nearly all actives have a fitted effect of over 50% in size
Hits are given with their value; ! = not active in a repeat. Rows were chosen to be rich in hits. Some 6.2% of all compounds tested hit in one or more screens of this group.

How did CCCC(C)C1(CC)C(=O)NC(=Nc2ccc(OC)cc2)NC1=O (stereo unspecified) do in these assays?
Marburg entry inh: inactive; FMDV antiviral: inactive; HCMV inh: -60; Lassa entry inh: inactive

Results for COc1ccc(CNCCC(c2ccc(OC(C)C)cc2)c2ccccc2OC)cc1 (stereo unspecified) ?
FMDV antiviral: inactive; HCMV inh: -99

What do the screens show for `CC(C)(C)c1cc(CCC(=O)N2CCNCC2)c(C(C)(C)C)cc1O`?
Marburg entry inh: 15µM; FMDV antiviral: inactive; HCMV inh: inactive; Lassa entry inh: inactive

Results for COc1cc2c(cc1OC)C(C(=O)O)C(c1ccc3c(c1)OCO3)N(C)C2=O (stereo unspecified) ?
HCMV inh: inactive

What do the screens show for `O=C(CCc1c[nH]c2ccccc12)N1CCCCCCC1`?
Marburg entry inh: inactive; FMDV antiviral: inactive; HCMV inh: inactive; Lassa entry inh: inactive

Results for O=C1N(Cc2cccc(Cl)c2)C[C@@H]2C[C@@H](c3cccn3-c3nccs3)N3CCC[C@@]123 ?
Marburg entry inh: 11µM; FMDV antiviral: inconclusive; HCMV inh: inactive; Lassa entry inh: inconclusive

How did COCCN1CCN(C(=O)C2CCC(=O)N(CCc3ccc(Cl)cc3)C2)CC1 (stereo unspecified) do in these assays?
Marburg entry inh: inactive; FMDV antiviral: inactive; HCMV inh: inactive; Lassa entry inh: inactive

Results for COc1ccccc1-c1ccnc(-n2ncc(C(=O)N(C)C(C)c3nc(C)cs3)c2C2CC2)n1 (stereo unspecified) ?
FMDV antiviral: inactive

Results for Cc1ncc2c(c1CNS(=O)(=O)N(C)C)CCN(C(=O)/C=C/c1cccc(F)c1)C2 ?
FMDV antiviral: inactive

Results for CN(C)C(=O)C#Cc1ccccc1 ?
Marburg entry inh: inactive; FMDV antiviral: inactive; HCMV inh: inactive; Lassa entry inh: inconclusive

What do the screens show for `Cc1ccc(C)c(Sc2ccc(NC(=O)CCN3C(=O)NC4(CCCC4)C3=O)cc2)c1`?
FMDV antiviral: inconclusive; HCMV inh: inactive

How did CCOC(=O)CN(C)C(=O)c1cnn(-c2ncc3c(n2)-c2ccccc2CCC3)c1C do in these assays?
FMDV antiviral: inactive

Results for Cc1cccc(C(=O)NC2CC3CCCC(C2)N3S(=O)(=O)c2ccccc2)c1 (stereo unspecified) ?
Marburg entry inh: inconclusive; HCMV inh: inactive; Lassa entry inh: 13µM

What do the screens show for `O=c1[nH]c2ccccc2n1C1CCN(C(c2cccc3ccccc23)c2nnnn2Cc2ccccc2)CC1` (stereo unspecified)?
FMDV antiviral: inactive; HCMV inh: -75

What do the screens show for `Cc1oc(-c2ccc(Cl)cc2)nc1CS(=O)CC(=O)N1CCN(c2cccc(C(F)(F)F)c2)CC1` (stereo unspecified)?
FMDV antiviral: 31.6µM; HCMV inh: inconclusive; Lassa entry inh: inactive

How did COc1ccc(-n2c(N)cc(=O)[nH]c2=O)cc1 do in these assays?
Marburg entry inh: inactive; FMDV antiviral: inactive; Lassa entry inh: inactive

Results for CCOC(=O)c1ccccc1Nc1cc(C)nc2nc(-c3ccco3)nn12 ?
FMDV antiviral: inactive; HCMV inh: inactive; Lassa entry inh: inconclusive

Results for COc1cc(NC(=O)CSc2nc3nc(C)c(Cc4ccccc4)c(C)n3n2)cc(OC)c1 ?
FMDV antiviral: inactive; HCMV inh: inactive; Lassa entry inh: inactive

What do the screens show for `COc1ccc(CNC(=O)c2c(N)n(CCCN3CCOCC3)c3nc4ccccc4nc23)cc1`?
Marburg entry inh: 16.4µM; FMDV antiviral: inconclusive; HCMV inh: inactive; Lassa entry inh: 23.1µM

Results for COc1ccc(N(C(=O)c2snc(C(N)=O)c2N)C(C(=O)NCc2ccc(F)cc2)c2ccc(O)cc2)cc1 (stereo unspecified) ?
Marburg entry inh: inconclusive; FMDV antiviral: inactive; HCMV inh: inactive; Lassa entry inh: 2.82µM

Results for O=C(Nc1ccc(CN2CCS(=O)(=O)CC2)cc1)c1ccc(C(F)(F)F)cc1 ?
Marburg entry inh: inconclusive; FMDV antiviral: inconclusive; HCMV inh: -61; Lassa entry inh: inactive

Results for COc1ccc(C(C(=O)NCc2ccccc2)N(C(=O)c2snc(C(N)=O)c2N)c2ccccc2OC)cc1OC (stereo unspecified) ?
Marburg entry inh: inactive; FMDV antiviral: inactive; HCMV inh: -74.6; Lassa entry inh: inactive

What do the screens show for `CC(C)C[C@H]1COc2cc(Br)ccc2S(=O)(=O)N1Cc1ccc(Cl)cc1`?
Marburg entry inh: inconclusive; HCMV inh: inactive

What do the screens show for `Cn1c(=O)c(Nc2ccc(O)cc2)c2c3c(cccc31)C(=O)c1ccccc1-2`?
Marburg entry inh: inactive; FMDV antiviral: inactive; HCMV inh: -60.7; Lassa entry inh: inactive

What do the screens show for `Nc1nonc1C(=O)NCCNCc1ccc(Cl)c(Cl)c1`?
Marburg entry inh: inactive; FMDV antiviral: inconclusive; HCMV inh: inactive; Lassa entry inh: inactive

Results for Cc1ccc(Sc2ccc(NC(=O)CCl)cc2)c(C)c1 ?
Marburg entry inh: inactive; FMDV antiviral: 32µM; HCMV inh: inactive; Lassa entry inh: inconclusive

How did COc1cc(NC(=O)Cn2nc(C(F)(F)F)c3c2CCCC3)c(OC)cc1Cl do in these assays?
Marburg entry inh: inconclusive; FMDV antiviral: inactive; HCMV inh: inactive; Lassa entry inh: inconclusive
